Holding throughout (design): scale not given: direction of the effect not stated beside the values
Test [1] addresses Protein translocase subunit SecA (Escherichia coli (strain K12)) (UniProt P10408). Briefly: Assay to Identify E. coli SecA ATPase Inhibitors. To be noted: 30 µM. The format is functional.
Test [2] concerns the target T1, Ubiquitin-activating enzyme e1, putative (Leishmania donovani (strain BPK282A1)) (UniProt E9BSI1).
T1 sequence (whole entry): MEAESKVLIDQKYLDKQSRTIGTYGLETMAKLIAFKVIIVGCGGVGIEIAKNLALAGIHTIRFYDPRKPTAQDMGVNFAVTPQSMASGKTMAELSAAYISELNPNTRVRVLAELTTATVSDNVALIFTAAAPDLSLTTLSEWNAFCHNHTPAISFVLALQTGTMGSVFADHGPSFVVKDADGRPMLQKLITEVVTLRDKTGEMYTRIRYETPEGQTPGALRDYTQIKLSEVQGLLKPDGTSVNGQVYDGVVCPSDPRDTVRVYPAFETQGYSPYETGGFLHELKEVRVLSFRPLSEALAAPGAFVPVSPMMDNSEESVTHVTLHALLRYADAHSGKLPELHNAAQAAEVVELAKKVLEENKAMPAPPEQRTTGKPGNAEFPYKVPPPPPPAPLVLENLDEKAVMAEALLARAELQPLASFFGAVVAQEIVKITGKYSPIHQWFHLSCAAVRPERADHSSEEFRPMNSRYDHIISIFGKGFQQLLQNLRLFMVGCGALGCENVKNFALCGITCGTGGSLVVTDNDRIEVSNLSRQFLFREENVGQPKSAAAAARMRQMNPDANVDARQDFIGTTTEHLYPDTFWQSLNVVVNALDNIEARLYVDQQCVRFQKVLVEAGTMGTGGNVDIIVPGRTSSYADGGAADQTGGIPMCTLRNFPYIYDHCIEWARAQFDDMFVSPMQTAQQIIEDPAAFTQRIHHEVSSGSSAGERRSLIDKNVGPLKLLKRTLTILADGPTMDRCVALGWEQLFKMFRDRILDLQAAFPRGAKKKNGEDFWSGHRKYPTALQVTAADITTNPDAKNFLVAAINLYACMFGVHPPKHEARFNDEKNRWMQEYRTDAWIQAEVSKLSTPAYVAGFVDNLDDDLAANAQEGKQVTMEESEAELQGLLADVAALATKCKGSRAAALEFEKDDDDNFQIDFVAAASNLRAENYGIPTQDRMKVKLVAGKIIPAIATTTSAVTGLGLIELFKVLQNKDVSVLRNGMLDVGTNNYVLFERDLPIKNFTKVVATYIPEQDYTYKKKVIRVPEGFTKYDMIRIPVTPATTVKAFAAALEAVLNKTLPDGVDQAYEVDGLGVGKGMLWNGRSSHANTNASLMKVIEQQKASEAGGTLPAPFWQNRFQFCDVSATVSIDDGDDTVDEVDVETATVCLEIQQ
Briefly: Leishmania donovani Ubiquitin Activating Enzyme (LdE1). The format is functional. Particulars: 30 µM.

Test [3] concerns the target AMP-activated protein kinase, AMPK (Homo sapiens) (UniProt P54646+O43741+P54619+Q9UGJ0+Q9Y478+Q13131+Q9UGI9). As to the kind of experiment: AMP-dependent Kinase enzyme assay. An in vitro enzyme assay that detects ADP turnover that is directly proportional to AMPK activity. This uses naive AMPK that is activated during the assay with MK-8722. The format is functional. Particulars: 30 µM.

The target of test [4] is Sialic acid-binding Ig-like lectin 9 (Homo sapiens) (UniProt Q9Y336). As to the kind of experiment: Hs-Siglec9 ALPHAscreen SOP 20170721. To be noted: 10 µM. (In general: Alpha assays give light when donor and acceptor beads are brought close together.)
Another test concerns Trypanosoma cruzi. As to the kind of experiment: Trypanosoma cruzi phosphomannomutase and mannose-1-phosphate guanylyltransferase assay. The format is functional. Particulars: 10 µM.
In test [5] the target is T2, Arginase-2, mitochondrial (Homo sapiens) (UniProt P78540).
T2 sequence (whole entry): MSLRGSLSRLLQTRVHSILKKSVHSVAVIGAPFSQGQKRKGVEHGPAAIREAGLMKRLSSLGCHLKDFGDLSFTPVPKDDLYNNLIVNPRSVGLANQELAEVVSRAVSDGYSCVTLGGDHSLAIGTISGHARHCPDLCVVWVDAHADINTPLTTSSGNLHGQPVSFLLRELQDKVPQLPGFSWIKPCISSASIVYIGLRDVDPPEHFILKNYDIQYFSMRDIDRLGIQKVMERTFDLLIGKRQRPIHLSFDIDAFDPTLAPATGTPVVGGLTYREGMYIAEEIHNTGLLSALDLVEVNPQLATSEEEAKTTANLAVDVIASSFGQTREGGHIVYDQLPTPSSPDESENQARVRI
Briefly: in vitro enzyme assay to detect the production of urea directly proportional to the activity of Arginase II. Note: in the data most compounds retested in dose-response had high values. The format is functional. To be noted: 33.3 µM.

Test [6] concerns the target T3, Proteasome subunit beta (Trypanosoma cruzi) (UniProt O96673).
T3 sequence (whole entry): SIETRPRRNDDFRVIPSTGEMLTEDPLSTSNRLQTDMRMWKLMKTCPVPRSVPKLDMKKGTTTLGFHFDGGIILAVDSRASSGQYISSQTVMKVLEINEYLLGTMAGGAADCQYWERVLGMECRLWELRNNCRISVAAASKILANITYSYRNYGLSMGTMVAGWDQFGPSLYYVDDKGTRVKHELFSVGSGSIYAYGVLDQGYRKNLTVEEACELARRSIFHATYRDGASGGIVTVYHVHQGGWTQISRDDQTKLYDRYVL
As to the kind of experiment: Trypanosoma cruzi proteasome chymotrypsin-like activity (TcProtChymo) assay. Note: in the data most compounds retested in dose-response had high values. Particulars: 9.37 µM. The format is functional.

The next test is filed under the species Homo sapiens. As to the kind of experiment: To identify inhibition of the IFN signalling (Jak-Stat) pathway via expression of an eGFP reporter gene under the control of an IFN-stimulated response element (ISRE) containing MxA promoter. The format is functional. Particulars: 30 µM.
Test [7] has as its target T4, Tyrosyl-tRNA synthetase, putative (Trypanosoma cruzi (strain CL Brener)) (UniProt Q4DSP6).
T4 sequence (whole entry): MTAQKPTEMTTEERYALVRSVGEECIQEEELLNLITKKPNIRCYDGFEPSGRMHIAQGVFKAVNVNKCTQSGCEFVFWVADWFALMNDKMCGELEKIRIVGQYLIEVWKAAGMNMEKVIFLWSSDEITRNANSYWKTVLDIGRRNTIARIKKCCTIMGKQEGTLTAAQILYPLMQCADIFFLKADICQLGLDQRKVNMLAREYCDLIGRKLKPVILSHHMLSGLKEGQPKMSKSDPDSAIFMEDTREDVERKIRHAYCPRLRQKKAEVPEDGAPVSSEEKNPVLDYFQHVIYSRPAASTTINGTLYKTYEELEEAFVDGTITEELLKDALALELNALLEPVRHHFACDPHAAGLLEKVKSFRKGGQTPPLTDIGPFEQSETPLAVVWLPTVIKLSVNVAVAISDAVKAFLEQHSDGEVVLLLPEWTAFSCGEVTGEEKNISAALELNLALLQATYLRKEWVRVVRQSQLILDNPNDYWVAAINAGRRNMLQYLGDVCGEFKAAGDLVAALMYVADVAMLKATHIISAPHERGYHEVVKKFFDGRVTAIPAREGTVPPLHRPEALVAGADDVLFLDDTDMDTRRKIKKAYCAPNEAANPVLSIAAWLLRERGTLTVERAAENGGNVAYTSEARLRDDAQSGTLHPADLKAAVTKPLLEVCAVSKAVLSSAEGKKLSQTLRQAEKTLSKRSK
As to the kind of experiment: Trypanosoma cruzi tyrosyl tRNA synthetase (TcYRS) _High Tyrosine SOP. Note: in the data most compounds retested in dose-response had high values. To be noted: 30 µM. The format is functional.

Test [8] concerns the target T4, Tyrosyl-tRNA synthetase, putative (Trypanosoma cruzi (strain CL Brener)). As to the kind of experiment: Trypanosoma cruzi tyrosyl tRNA synthetase (TcYRS) SOP. The format is functional. Particulars: 30 µM.
Test [9] concerns the target Chromo domain-containing protein 1 (Saccharomyces cerevisiae (strain ATCC 204508 / S288c) (Baker's yeast)) (UniProt P32657). Briefly: ScCHD-1 Enzyme Inhibition Assay. Note: in the data most compounds retested in dose-response had high values. The format is functional. To be noted: 30 µM.

The structures appear in SMILES notation. For some assays here: Measured potencies and affinities stand elsewhere.

Sialic acid-binding Ig-like lectin 9 (Homo sapiens), sequence (Q9Y336 whole entry): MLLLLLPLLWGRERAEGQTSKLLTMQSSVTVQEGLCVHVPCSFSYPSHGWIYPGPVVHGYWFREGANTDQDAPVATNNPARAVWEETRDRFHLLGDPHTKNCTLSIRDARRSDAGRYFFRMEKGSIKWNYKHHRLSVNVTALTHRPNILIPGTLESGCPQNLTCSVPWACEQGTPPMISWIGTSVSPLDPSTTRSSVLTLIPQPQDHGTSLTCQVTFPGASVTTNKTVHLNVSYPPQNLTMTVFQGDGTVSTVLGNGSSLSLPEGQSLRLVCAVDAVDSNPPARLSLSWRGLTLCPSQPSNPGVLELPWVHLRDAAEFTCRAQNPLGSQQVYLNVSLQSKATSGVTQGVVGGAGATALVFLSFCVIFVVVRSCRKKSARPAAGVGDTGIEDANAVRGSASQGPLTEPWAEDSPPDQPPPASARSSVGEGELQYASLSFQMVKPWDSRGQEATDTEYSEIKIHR
Protein translocase subunit SecA (Escherichia coli (strain K12)), sequence (P10408 whole entry): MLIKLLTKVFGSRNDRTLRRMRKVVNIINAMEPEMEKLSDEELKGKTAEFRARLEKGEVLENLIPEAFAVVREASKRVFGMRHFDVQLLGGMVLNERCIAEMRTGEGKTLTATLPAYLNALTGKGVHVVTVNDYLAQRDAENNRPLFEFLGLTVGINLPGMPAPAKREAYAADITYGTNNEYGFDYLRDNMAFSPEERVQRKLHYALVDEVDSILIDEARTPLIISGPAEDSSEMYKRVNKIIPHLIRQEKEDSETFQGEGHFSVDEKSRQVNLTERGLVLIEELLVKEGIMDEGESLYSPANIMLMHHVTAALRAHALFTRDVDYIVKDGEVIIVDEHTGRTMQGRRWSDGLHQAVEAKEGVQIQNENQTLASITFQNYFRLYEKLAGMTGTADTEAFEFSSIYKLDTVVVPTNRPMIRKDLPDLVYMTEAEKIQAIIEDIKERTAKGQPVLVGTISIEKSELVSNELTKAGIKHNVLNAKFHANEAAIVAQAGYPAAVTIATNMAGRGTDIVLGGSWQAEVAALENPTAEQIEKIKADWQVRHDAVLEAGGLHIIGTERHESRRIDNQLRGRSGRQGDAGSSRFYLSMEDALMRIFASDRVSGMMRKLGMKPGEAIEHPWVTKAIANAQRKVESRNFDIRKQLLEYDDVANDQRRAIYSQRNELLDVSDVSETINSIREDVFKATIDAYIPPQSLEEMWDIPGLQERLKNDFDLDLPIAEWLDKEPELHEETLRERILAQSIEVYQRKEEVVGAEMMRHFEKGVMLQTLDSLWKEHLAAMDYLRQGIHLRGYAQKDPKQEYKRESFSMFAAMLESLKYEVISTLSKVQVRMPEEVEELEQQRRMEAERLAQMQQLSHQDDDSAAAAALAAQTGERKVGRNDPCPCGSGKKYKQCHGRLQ
Chromo domain-containing protein 1 (Saccharomyces cerevisiae (strain ATCC 204508 / S288c) (Baker's yeast)), sequence (P32657 whole entry, the tested form may be a part): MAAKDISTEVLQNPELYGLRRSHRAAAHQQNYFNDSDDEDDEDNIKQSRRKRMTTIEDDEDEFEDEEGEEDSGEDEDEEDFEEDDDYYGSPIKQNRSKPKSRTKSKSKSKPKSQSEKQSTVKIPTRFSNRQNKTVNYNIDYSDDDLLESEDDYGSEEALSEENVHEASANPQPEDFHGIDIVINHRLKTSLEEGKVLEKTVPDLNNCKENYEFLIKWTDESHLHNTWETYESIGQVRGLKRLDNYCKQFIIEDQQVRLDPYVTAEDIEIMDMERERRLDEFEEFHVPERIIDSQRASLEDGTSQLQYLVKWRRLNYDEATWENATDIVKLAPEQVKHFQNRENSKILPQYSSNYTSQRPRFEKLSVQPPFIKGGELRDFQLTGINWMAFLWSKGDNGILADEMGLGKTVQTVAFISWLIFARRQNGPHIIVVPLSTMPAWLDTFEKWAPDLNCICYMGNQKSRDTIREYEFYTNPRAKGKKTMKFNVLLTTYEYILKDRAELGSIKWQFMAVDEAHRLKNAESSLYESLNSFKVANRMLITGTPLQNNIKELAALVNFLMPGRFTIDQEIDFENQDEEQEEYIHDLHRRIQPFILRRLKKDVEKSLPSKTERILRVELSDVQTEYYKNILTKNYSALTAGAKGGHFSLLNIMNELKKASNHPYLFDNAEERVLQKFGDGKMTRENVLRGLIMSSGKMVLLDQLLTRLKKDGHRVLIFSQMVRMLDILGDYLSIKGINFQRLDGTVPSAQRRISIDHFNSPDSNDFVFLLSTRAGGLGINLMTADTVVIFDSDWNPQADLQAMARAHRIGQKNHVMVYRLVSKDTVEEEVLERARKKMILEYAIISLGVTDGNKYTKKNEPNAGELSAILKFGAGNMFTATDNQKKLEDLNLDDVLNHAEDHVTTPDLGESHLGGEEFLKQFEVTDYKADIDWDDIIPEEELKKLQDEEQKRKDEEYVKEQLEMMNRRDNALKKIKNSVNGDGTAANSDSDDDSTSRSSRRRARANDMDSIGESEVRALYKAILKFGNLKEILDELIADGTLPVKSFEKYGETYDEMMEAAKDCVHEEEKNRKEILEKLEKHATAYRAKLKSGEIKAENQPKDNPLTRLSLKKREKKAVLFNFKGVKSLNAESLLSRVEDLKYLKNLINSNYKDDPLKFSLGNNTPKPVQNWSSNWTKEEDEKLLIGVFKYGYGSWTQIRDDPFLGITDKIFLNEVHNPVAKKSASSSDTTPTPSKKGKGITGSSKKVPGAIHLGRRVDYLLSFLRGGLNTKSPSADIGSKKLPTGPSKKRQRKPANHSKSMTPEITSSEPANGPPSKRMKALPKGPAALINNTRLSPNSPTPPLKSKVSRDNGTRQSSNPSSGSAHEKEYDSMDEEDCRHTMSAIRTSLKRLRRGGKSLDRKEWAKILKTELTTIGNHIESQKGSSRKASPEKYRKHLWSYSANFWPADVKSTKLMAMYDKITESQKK

In the case of `Cc1cnc(NC(=O)c2ccc(-n3ncc(C#N)c3N)cc2)s1`, the Percent Effect in [1] was -5.51%; in [2], 7.59%; in test [3], 14.4%; in test [4], 4.78%; in the test with Trypanosoma cruzi it was -6.33%; in test [5], -4.18%. For the same compound, the Percent Effect in [6] was 5.49%; in the test listed under Homo sapiens, 29%; in test [7] it was 11.3%; in test [8], 24.1%; in [9] it was -2.52%.

As to `O=C(N1CCOCC1)[C@@]12CCO[C@@H]1CCN(CC1CCCCC1)C2`, the Percent Effect in test [1] is -4.88%; in [2], -1.33%; in test [3], 2.35%; in [4], -2.81%; in the test on Trypanosoma cruzi it was -5.3%; in test [5], -10%. Besides, the Percent Effect in [6] is 7.58%; in the test listed under Homo sapiens, 12.3%; in [7], -3.17%; in [8], -10.3%; in [9] it was -2.92%.

Regarding `CCOCCn1nnc(C2(NC(=O)c3ccccc3)CCCC2)n1`, the Percent Effect is -7.55% in [1]; 8% in [2]; -2.14% in test [3]; 0.531% in test [4]; -0.292% with Trypanosoma cruzi; 4.17% in [5]. Moreover, the Percent Effect in test [6] was -18.8%; in the test listed under Homo sapiens, -0.698%; in [7] it was 10.4%; in test [8], 11.1%; in test [9], -4.99%.

Turning to `Cc1cc(C)c(CNC(=O)N2CCCC2C(N)=O)c(=O)[nH]1` (stereo not given), the Percent Effect is -3.77% in [1]; 6.33% in test [2]; 7.27% in test [3]; 3.83% in test [4]; -1.95% in the test on Trypanosoma cruzi; 1.5% in test [5]. Besides, the Percent Effect in test [6] is 23.5%; in the test listed under Homo sapiens, 11.6%; in test [7], 5.21%; in [8], 12.7%; in test [9] it was -14.7%.

With `CNS(=O)(=O)Cc1ccc(CNC(=O)Nc2cccnc2)cc1`, the Percent Effect in test [1] is -1.42%; in test [2], 30.4%; in test [3] it was -9.66%; in test [4] it was -12.1%; in the test with Trypanosoma cruzi it was 4.25%; in [5], -6.08%. For the same compound, the Percent Effect in test [6] was 14.2%; in the test filed under Homo sapiens it was 11.1%; in test [7], 6.4%; in test [8], 16.5%; in test [9], -12.7%.

As to `COCCN1CCCC(O)(CN2CCN(c3ncccc3C)CC2)C1=O` (stereo not given), the Percent Effect in [1] is 5.28%; in test [2], -27%; in test [3], -3.41%; in [4], 7.83%; in the test with Trypanosoma cruzi it was -5.21%; in test [5], 0.476%. In addition, the Percent Effect was 15.3% in test [6]; 9.99% in the test filed under Homo sapiens; 8.99% in [7]; 12.2% in test [8]; -5.83% in test [9].

Turning to `NC(=O)C1CN(C(=O)Nc2ccccc2N2CCCCCC2)CCO1` (stereo not given), the Percent Effect in test [1] was -6.93%; in [2], -48.6%; in test [3], -3.8%; in [4], 9.74%; with Trypanosoma cruzi, 6.96%; in test [5] it was -3.88%. The Percent Effect was 4.31% in test [6]; 11.3% in the test listed under Homo sapiens; 1.98% in test [7]; 15.8% in [8]; -1.09% in [9].

For the compound `CCN1C[C@H]2CCN(C(C)=O)CC[C@H]2S1(=O)=O`, the Percent Effect is -0.139% in test [1]; 9.33% in test [2]; -6.04% in [3]; -0.534% in test [4]; -5.7% in the test on Trypanosoma cruzi; -5.81% in test [5]. Moreover, the Percent Effect in test [6] was 19.6%; in the test filed under Homo sapiens, 1.4%; in [7], 0%; in test [8] it was 5.13%; in test [9], -7.45%.

As to `CCN1CC(C(=O)N2CCC(Oc3ccccc3Cl)CC2)CC1=O` (stereo not given), the Percent Effect is -1.39% in test [1]; 2.74% in test [2]; 6.94% in test [3]; -1.45% in [4]; -11.5% with Trypanosoma cruzi; -4.39% in test [5]. Also, the Percent Effect in test [6] was 16.7%; in the test listed under Homo sapiens, 42.2%; in test [7], 3.12%; in test [8], -30.9%; in [9] it was -5.81%.

With `CN(C)S(=O)(=O)N1CCC(Oc2ccc(C#N)cn2)CC1`, the Percent Effect in test [1] is -4.11%; in test [2], 5.2%; in test [3] it was 0.734%; in test [4], 0.477%; in the test with Trypanosoma cruzi, 3.25%; in test [5] it was -0.645%. The Percent Effect in test [6] was 17.2%; in the test listed under Homo sapiens, 28%; in test [7], 5.29%; in [8] it was 8.97%; in [9], -8.98%.

Values taken from ChEMBL document CHEMBL3988442, “University of Dundee, Small-Polar-MMV Screening Library” (2021).
